Test results published in PubChem BioAssay AID1159580 (chemical genetic matrix, 2015).
Hit rate of the full screen: of about 5,500 compounds, about 2,000 (36%) were called active. Another 18% or so got no clear call; they are omitted. No stated cut-off is given here; in the data, active means normalized growth mostly below about 0.91 (no sharp cut-off); inconclusive means no clear call, values can overlap the other calls; inactive means mostly above about 0.92. The list shows a part of the results.

Assay: chemical genetic growth profiling, strain panel (AID 1159580);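 further: tested at 20 µM; growth read once vehicle control cultures reached saturation at 30 °C; 1 = growth at the plate median or of vehicle wells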
Settings: growth OD

Measured: normalized growth

COc1cnc(NS(=O)(=O)c2ccc(N)cc2)nc1
inactive: S. cerevisiae deletion strains, locus YJR075W, strain HOC1, stronger effect = lower value 0.978 | S. cerevisiae deletion strains, locus YKL009W, strain mrt4, stronger effect = lower value 0.994 | S. cerevisiae deletion strains, locus YKL068W, stronger effect = lower value 0.983 | S. cerevisiae deletion strains, locus YKL085W, strain MDH1 (second series), stronger effect = lower value 0.971 | S. cerevisiae deletion strains, locus YKL085W, strain MDH1, stronger effect = lower value 0.971 | S. cerevisiae deletion strains, locus YKL160W, strain elf1, stronger effect = lower value 0.999 | S. cerevisiae deletion strains, locus YKL190W, strain CNB1, stronger effect = lower value 0.979 | S. cerevisiae deletion strains, locus YKR001C, strain vps1, stronger effect = lower value 0.964 | S. cerevisiae deletion strains, locus YKR026C, strain gcn3, stronger effect = lower value 1 | S. cerevisiae deletion strains, locus YKR091W, strain srl3, stronger effect = lower value 0.998 | S. cerevisiae deletion strains, locus YLL001W, strain dnm1, stronger effect = lower value 0.966 | S. cerevisiae deletion strains, locus YLL026W, stronger effect = lower value 1 | S. cerevisiae deletion strains, locus YLL041C, strain sdh2, stronger effect = lower value 0.997 | S. cerevisiae deletion strains, locus YLR027C, strain aat2, stronger effect = lower value 1.01 | S. cerevisiae deletion strains, locus YLR039C, strain RIC1, stronger effect = lower value 0.969 | S. cerevisiae deletion strains, locus YLR058C, strain SHM2, stronger effect = lower value 0.976 | S. cerevisiae deletion strains, locus YLR102C, strain apc9, stronger effect = lower value 0.973 | S. cerevisiae deletion strains, locus YLR113W, strain HOG1, stronger effect = lower value 0.989 | S. cerevisiae deletion strains, locus YLR221C, strain rsa3, stronger effect = lower value 0.988 | S. cerevisiae deletion strains, locus YLR258W, strain gsy2, stronger effect = lower value 0.99 | S. cerevisiae deletion strains, locus YLR262C, strain YPT6 (second series), stronger effect = lower value 1.02 | S. cerevisiae deletion strains, locus YLR262C, strain YPT6, stronger effect = lower value 0.96 | S. cerevisiae deletion strains, locus YLR268W, strain sec22, stronger effect = lower value 0.888 | S. cerevisiae deletion strains, locus YLR320W, strain mms22, stronger effect = lower value 0.965 | S. cerevisiae deletion strains, locus YLR330W, strain CHS5, stronger effect = lower value 0.994 | S. cerevisiae deletion strains, locus YLR342W, strain FKS1 (second series), stronger effect = lower value 1.03 | S. cerevisiae deletion strains, locus YLR342W, strain FKS1, stronger effect = lower value 1.01 | S. cerevisiae deletion strains, locus YLR357W, strain rsc2, stronger effect = lower value 0.945 | S. cerevisiae deletion strains, locus YLR370C, strain arc18, stronger effect = lower value 1 | S. cerevisiae deletion strains, locus YLR371W, strain rom2, stronger effect = lower value 0.97 | S. cerevisiae deletion strains, locus YLR384C, strain iki3, stronger effect = lower value 1 | S. cerevisiae deletion strains, locus YLR418C, strain cdc73, stronger effect = lower value 0.99 | S. cerevisiae deletion strains, locus YML016C, strain PPZ1, stronger effect = lower value 0.993 | S. cerevisiae deletion strains, locus YML032C, strain rad52, stronger effect = lower value 0.97 | S. cerevisiae deletion strains, locus YML120C, strain ndi1, stronger effect = lower value 1.02 | S. cerevisiae deletion strains, locus YML124C, strain tub3, stronger effect = lower value 0.979 | S. cerevisiae deletion strains, locus YMR058W, strain fet3, stronger effect = lower value 1 | S. cerevisiae deletion strains, locus YMR078C, strain ctf18, stronger effect = lower value 0.976 | S. cerevisiae deletion strains, locus YMR125W, strain sto1, stronger effect = lower value 0.991 | S. cerevisiae deletion strains, locus YMR129W, stronger effect = lower value 0.985 | S. cerevisiae deletion strains, locus YMR205C, strain PFK2, stronger effect = lower value 0.998 | S. cerevisiae deletion strains, locus YMR223W, strain ubp8, stronger effect = lower value 0.979 | S. cerevisiae deletion strains, locus YMR231W, strain pep5, stronger effect = lower value 0.998 | S. cerevisiae deletion strains, locus YMR307W, strain GAS1, stronger effect = lower value 1.03 | S. cerevisiae deletion strains, locus YNL067W, strain RPL9B, stronger effect = lower value 0.982 | S. cerevisiae deletion strains, locus YNL071W, strain lat1, stronger effect = lower value 1.01 | S. cerevisiae deletion strains, locus YNL183C, strain NPR1, stronger effect = lower value 0.933 | S. cerevisiae deletion strains, locus YNL209W, strain ssb2, stronger effect = lower value 0.997 | S. cerevisiae deletion strains, locus YNL233W, strain BNI4, stronger effect = lower value 1 | S. cerevisiae deletion strains, locus YNL248C, strain rpa49, stronger effect = lower value 0.982 | S. cerevisiae deletion strains, locus YNL250W, strain rad50, stronger effect = lower value 0.982 | S. cerevisiae deletion strains, locus YNL271C, strain bni1, stronger effect = lower value 0.979 | S. cerevisiae deletion strains, locus YNL298W, strain CLA4, stronger effect = lower value 0.965 | S. cerevisiae deletion strains, locus YNL307C, strain MCK1, stronger effect = lower value 0.981 | S. cerevisiae deletion strains, locus YNL322C, strain KRE1 (second series), stronger effect = lower value 0.986 | S. cerevisiae deletion strains, locus YNR049C, strain mso1, stronger effect = lower value 1 | S. cerevisiae deletion strains, locus YNR052C, strain pop2, stronger effect = lower value 0.977 | S. cerevisiae deletion strains, locus YOL006C, strain TOP1, stronger effect = lower value 0.945 | S. cerevisiae deletion strains, locus YOL012C, strain htz1 0.813 | S. cerevisiae deletion strains, locus YOL147C, strain pex11, stronger effect = lower value 0.985 | S. cerevisiae deletion strains, locus YOR001W, strain rrp6, stronger effect = lower value 0.99 | S. cerevisiae deletion strains, locus YOR061W, strain CKA2, stronger effect = lower value 0.962 | S. cerevisiae deletion strains, locus YOR069W, strain VPS5, stronger effect = lower value 0.993 | S. cerevisiae deletion strains, locus YOR070C, strain gyp1, stronger effect = lower value 1.01 | S. cerevisiae deletion strains, locus YOR080W, strain dia2, stronger effect = lower value 0.98 | S. cerevisiae deletion strains, locus YOR083W, strain WHI5, stronger effect = lower value 0.943 | S. cerevisiae deletion strains, locus YOR106W, strain vam3, stronger effect = lower value 0.986 | S. cerevisiae deletion strains, locus YOR136W, strain idh2, stronger effect = lower value 0.987 | S. cerevisiae deletion strains, locus YOR144C, strain elg1, stronger effect = lower value 0.976 | S. cerevisiae deletion strains, locus YOR184W, strain ser1, stronger effect = lower value 0.985 | S. cerevisiae deletion strains, locus YOR231W, strain MKK1, stronger effect = lower value 0.99 | S. cerevisiae deletion strains, locus YOR265W, strain rbl2, stronger effect = lower value 1.02 | S. cerevisiae deletion strains, locus YOR270C, strain vph1, stronger effect = lower value 1.04 | S. cerevisiae deletion strains, locus YOR290C, strain snf2, stronger effect = lower value 0.984 | S. cerevisiae deletion strains, locus YOR316C, strain cot1, stronger effect = lower value 0.958 | S. cerevisiae deletion strains, locus YPL051W, strain arl3, stronger effect = lower value 0.999 | S. cerevisiae deletion strains, locus YPL055C, strain LGE1, stronger effect = lower value 0.949 | S. cerevisiae deletion strains, locus YPL078C, strain atp4, stronger effect = lower value 0.991 | S. cerevisiae deletion strains, locus YPL106C, strain sse1, stronger effect = lower value 0.952 | S. cerevisiae deletion strains, locus YPL240C, strain hsp82, stronger effect = lower value 1 | S. cerevisiae deletion strains, locus YPL256C, strain CLN2, stronger effect = lower value 0.99 | S. cerevisiae deletion strains, locus YPR119W, strain clb2, stronger effect = lower value 0.985 | S. cerevisiae deletion strains, locus YPR141C, strain kar3, stronger effect = lower value 0.96 | S. cerevisiae deletion strains, locus YPR163C, strain tif3, stronger effect = lower value 0.991 | S. cerevisiae deletion strains, locus YPR167C, strain met16, stronger effect = lower value 0.983 | S. cerevisiae deletion strains, strain wtn01, stronger effect = lower value 0.989 | S. cerevisiae strains, strain wild type, stronger effect = lower value 0.983
